Screening results: PubChem, National Center for Advancing Translational Sciences (NCATS)
Only some compounds are listed: those with a hit (about 19% of all), similar ones and a draw of the others.
DT40 TDP1 CPT – qHTS for Inhibitors of human tyrosyl-DNA phosphodiesterase 1 (TDP1): qHTS in cells in presence of CPT; chicken DT40 Tdp1-/-;hTDP1 cells + 20 nM CPT, ATP luminescence, 48 h; Potency, µM (highest dose often 46.2 µM), without a hit: at the top dose activity change, negative = growth inhibition, hits mostly inhibitors; 420,000 tested, 12% active; AID 686979, 2013; further: potency means the concentration at half of the fitted maximal effect; nearly all actives have a fitted effect of over 55% in size
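Chicken DT40 Tdp1-/- cells complemented with human TDP1, 400 cells/well, exposed to compounds plus 20 nM camptothecin for at least 48 h at 37 C; viability read as ATP content by CellTiter-Glo luminescence.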
IL-1B inflam inh – qHTS for Inhibitors of Inflammasome Signaling: IL-1-beta AlphaLISA Primary Screen. 360,000 tested, 4.7% active. activity change, % at 57.5 µM. AID 743279, 2014. THP-1 LPS/ATP IL-1B secretion, AlphaLISA, 16 h; hits give low values; in the data active means activity change below about -50%; inconclusive means mostly about -30% to -49%
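Secreted IL-1B measured by AlphaLISA bead assay after 16 h compound exposure of THP-1 cells; compounds (final up to 57.5 uM) added 1 h before LPS (250 ng/mL) and ATP (1.25 mM) stimulation; lower signal means less secretion.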
HT1080-NT tox – qHTS for induction of synthetic lethality in tumor cells producing 2HG: qHTS for the HT-1080-NT fibrosarcoma cell line | HT-1080-NT fibrosarcoma viability, CellTiter-Glo ATP luminescence, 48 h | Potency, µM (highest dose often 46.1 µM), for inactives: at the top dose activity, negative = less viability, usual class: cytotoxic | AID 686970, 2013 | 360,000 tested, 1.6% active;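 further: NT is the 2HG producing partner of a matched IDH1 knockdown line; potency means the concentration at half of the fitted maximal effect; 0% = DMSO-treated cells and -100% = media-only wells without cells; nearly all actives have a fitted effect of over 55% in size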
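Luminescent CellTiter-Glo readout after 48 hours of compound exposure at 37 degrees C defined viability of HT-1080-NT cells. Activity was normalized to DMSO wells and cell-free media wells; concentration-response curves were fitted and assigned curve classes.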
HT1080 IDH1KD tx – qHTS for induction of synthetic lethality in tumor cells producing 2HG: qHTS for the HT-1080-IDH1KD cell line; 360,000 tested, 2% active; HT-1080 IDH1 knockdown viability, ATP luminescence, 48 h; Potency, µM (highest dose often 46.1 µM), without a hit: top-dose activity, negative = toxicity, actives largely listed as cytotoxic; AID 686971, 2013;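 further: potency means the concentration at half of the fitted maximal effect; 0% = DMSO wells and -100% = cell-free medium wells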
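% activity derives from luminescence (CellTiter-Glo), normalised to DMSO and no-cell wells. HT-1080-IDH1KD cells, 750/well, had 48 h compound exposure at 37 °C.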
uPA surface inh – qHTS for Inhibitors of Cell Surface uPA Generation; Potency, µM (top dose mostly 38.3 µM), without a hit: at the top dose activity change, negative = inhibition, actives largely listed as inhibitors; AID 540303, 2011; 330,000 tested, 0.31% active; cell surface uPA generation assay, qHTS; active means well fitted inhibition curve with a large enough effect; inconclusive means small, poorly fitted or top-dose-only effect; inactive means no such curve, though single readings can be large or run the other way; tested in mouse RAW 264.7 cells; further: potency means the concentration at half of the fitted maximal effect; nearly all actives have a fitted effect of over 55% in size
TDP1 cell noCPT – qHTS for Inhibitors of human tyrosyl-DNA phosphodiesterase 1 (TDP1): qHTS in cells in absence of CPT; 420,000 tested, 15% active; AID 686978, 2013; Potency, µM (top dose mostly 46.2 µM), inactives show top-dose activity change, negative = growth inhibition, usual class: inhibitors; DT40 Tdp1-/- hTDP1 cells, no CPT, ATP luminescence, 48 h; further: potency means the concentration at half of the fitted maximal effect; nearly all actives have a fitted effect of over 55% in size
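Chicken DT40 Tdp1-/- cells complemented with human TDP1, screened without camptothecin (DMSO vehicle only), 400 cells/well. Compounds pin-transferred, cells incubated at 37 °C for at least 48 hr. Growth read as ATP-dependent luminescence (CellTiter-Glo, 30 min at RT).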
The depositor's hits bear a star; ? = inconclusive; / = not tested or not shown; ! = not active in a repeat. Unless noted, the call rests on the fitted dose curve; in most records, active means well fitted curve in the direction sought with a large enough effect; inconclusive means small, poorly fitted or top-dose-only effect, or another doubt; inactive means no such curve, though single readings can be large; an effect the other way counts as inactive or inconclusive. Unless noted, on the % scale 0 is the no-effect control and ±100 the full control effect.

SMILES | DT40 TDP1 CPT | IL-1B inflam inh | HT1080-NT tox | HT1080 IDH1KD tx | uPA surface inh | TDP1 cell noCPT
O=C(CSc1ccc(-c2ccc3c(c2)OCO3)nn1)Nc1nccs1 | -23% | 7 | 13% | 19% | -5% | ?
COc1ccc(C(=O)Nc2ccc3[nH]ccc3c2)cc1 | ? | -16 | 18µM* | 21µM* | -11% | 26µM*
COC(=O)c1scc(-c2ccc(C)cc2)c1S(=O)(=O)N1CCN(c2ccc(C(C)=O)cc2)CC1 | 23µM* | / | / | / | / | ?
Cc1c(CC(=O)N[C@@H](C)C(=O)O)c(=O)oc2cc3c(cc12)CCC(C)(C)O3 | 11% | -3 | 12% | 0% | 4% | -23%
COc1ccc(NC(=O)CN2CCN(c3ccccn3)CC2)cc1Cl | 2% | 0 | 7% | 8% | -4% | 3%
CCN(CC)c1ccc(C=NNc2ccc([N+](=O)[O-])cn2)cc1 | 21µM* | 7 | -25% | -20% | 0% | ?
COc1ccc(C(=O)c2cc([N+](=O)[O-])ccc2N2CCOCC2)cc1 | 0.026µM* | 2 | ? | 0.15µM* | -10% | 0.033µM*
Cn1c(SCc2c(F)cccc2Cl)nc2ccccc2c1=O | -25% | 0 | 5% | 7% | 3% | -27%
Cc1ccc(S(=O)(=O)NC(=O)C2(C)CCN2C(=O)C2(c3ccc(Cl)cc3)CCC2)cc1 (centres undefined) | -9% | 28 | -5% | 1% | / | -8%
COc1cc(C2c3cc4c(cc3OC(N3CCCC3)C2C)OCO4)cc(OC)c1O (centres undefined) | ? | 25 | ? | ? | -14% | 16µM*
Cc1cc(OC(=O)c2ccccc2C(F)(F)F)c([N+](=O)[O-])c(=O)[nH]1 | -10% | -6 | -8% | 0% | 4% | 0%
CCc1ccccc1NC(=O)C1CCN(c2nc3ccccc3[nH]2)CC1 | -21% | / | / | / | / | -22%
CC(=O)OCC1OC(Sc2cccc3cccnc23)C(OC(C)=O)C(OC(C)=O)C1OC(C)=O (centres undefined) | ? | -97* | ? | -17% | -7% | ?
CCOC(=O)/C(C#N)=C\c1ccc(N2CCN(C/C=C/c3ccccc3)CC2)cc1 | ? | 6 | -8% | -13% | -2% | 21µM*
CCC(Sc1nnc(-c2ccc(C)c(Cl)c2)n1CC)C(=O)Nc1nccs1 (centres undefined) | 18µM* | -2 | -4% | -25% | -5% | 15µM*
Brc1csc(CN2CCc3nc(Nc4ccccc4)ncc3C2)c1 | 21µM* | / | / | / | / | 23µM*
CC1=CC(C)(C)Nc2ccc(OC(=O)CN3C(=O)c4cccc5cccc(c45)C3=O)cc21 | 2.9µM* | -107* | 0% | -15% | -5% | 2.6µM*
COc1cc(Br)ccc1C1CC(=O)C(C)C(c2ccc(Br)cc2OC)N1 (centres undefined) | -1% | 0 | -1% | 0% | 1% | 2%
Cc1c(Cl)cccc1NC(=O)C(=O)NCCc1csc(-c2cccc(F)c2)n1 | -9% | / | / | / | / | -20%
O=C(c1ccc2c(c1)OCO2)C1CCCN(Cc2c(F)ccc(F)c2F)C1 (centres undefined) | -1% | -13 | 7% | 2% | 0% | -18%
O=S1(=O)CCOCCCN1Cc1ccccc1Br | 29µM*! | -3 | 9% | -1% | 0% | -28%
COc1ccc(NS(=O)(=O)c2cc(NC(=O)C(CC(C)C)NC(N)=O)ccc2N2CCOCC2)cc1 (centres undefined) | 8% | 0 | -1% | 0% | 3% | 11%
O=[N+]([O-])c1c(N2CCN(CCO)CC2)nc2ccccn12 | -2% | 16 | 9% | 8% | -8% | -11%
Cc1ccc(CN2C(=O)C(=O)c3cc(C)ccc32)cc1 | 0.58µM* | 84 | -5% | -10% | ? | 0.65µM*
COc1cc(C(=O)Nc2nc(OC)c(-c3ccccc3)c(OC)n2)cc(OC)c1OC | ? | -6 | ? | ? | 10% | 18µM*
SMILES | DT40 TDP1 CPT | IL-1B inflam inh | HT1080-NT tox | HT1080 IDH1KD tx | uPA surface inh | TDP1 cell noCPT
Cc1nc(N2CCC(C)CC2)c2c(C)c(C(=O)Nc3ccc(C(F)(F)F)cc3)sc2n1 | ? | -84* | ? | ? | 6% | ?
O=C(CSc1nc2nccnc2c(=O)n1Cc1cccs1)Nc1ccccc1 | -34% | ? | -3% | -1% | 0% | 1%
CCc1cc(=O)oc2c3c(cc(OCC(=O)NCc4ccncc4)c12)OC(C)(C)CC3 | 16µM* | -25 | -3% | -16% | -3% | 21µM*
CCOC1=C2[C@H](c3ccc(CC)cc3)N(S(=O)(=O)c3ccc(C)cc3)C[C@H]2C(C#N)(C#N)C(C#N)(C#N)C1 | 3.7µM* | -76* | -4% | -10% | / | 3.3µM*
COc1cc(O)c(C(=O)CC(=O)c2ccncc2)c(OC)c1 | -13% | -6 | 5% | 7% | -7% | -4%
CC(CNc1nc2ccccc2n2cnnc12)c1ccccc1 (centres undefined) | ? | 19 | 0% | 0% | -12% | ?
NC(=O)C(C(=O)/C=C/c1ccc(Cl)cc1)=C1SCCS1 | 3.3µM* | -99* | -7% | ? | ? | 8.2µM*
CC(C)CNC(=O)C1(C)CCCCCN1Cc1ccccc1-c1ccccc1 (centres undefined) | ? | -18 | ? | ? | / | ?
CCN(C(=O)COC(=O)c1ccccc1Nc1ccccc1)c1c(N)n(Cc2ccccc2)c(=O)[nH]c1=O | ? | -50* | -29% | -23% | -19% | ?
CC1=C(C(=O)N2CCOCC2)C(c2c(F)cccc2F)NC(=O)N1 (centres undefined) | 16% | -12 | 17% | 13% | 6% | 1%
Cc1cccc(NC(=O)CNC(=O)COc2cc(F)ccc2[N+](=O)[O-])c1C | ? | 4 | 4% | 6% | 1% | ?
OCCCNc1nc(-c2ccccc2)c2cc(Br)ccc2n1 | ? | -76* | -12% | -29% | -9% | ?
CCOC(=O)c1c(C)c(C(=O)Nc2ccc(N(C)C)cc2)c(C)n1CC | 7.3µM* | -3 | 8.9µM* | 7.1µM* | / | 4.6µM*
CC(C)Oc1ccc(S(=O)(=O)N2CCOCC2)cc1NC(=O)C1=NN(c2ccccc2)C(=O)CC1 | ? | 0 | -4% | -1% | -1% | ?
COc1cc2cc(CNc3ccccc3)c(=O)n(CC(=O)Nc3ccccc3)c2cc1OC | ? | / | / | / | / | 18µM*
CC(C)CN(C(=O)CSc1nc2ccccc2o1)c1c(N)n(Cc2ccccc2)c(=O)[nH]c1=O | 18µM* | 10 | 1% | -6% | -4% | 21µM*
